Data: the supplement of paper PMC6555819

Each sequence was assayed on VDR:RXRa (NR concentration 270 nM, RXRa partner concentration 90 nM) (assay: PBM binding z-score (relative to random genomic background probes); higher = stronger binding; sequences stand for … in GC…GCGATTGACAGCGTAGAATGAAGG).
Method: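 Protein-binding microarray (Agilent 4x180K custom design, double-stranded 60-nt probes: 5' GC cap, 34-nt variable region, 24-nt constant primer region; full probe sequence given). Purified or IVT nuclear receptor:RXRα heterodimers (3:1 NR:RXRα, mostly 270:90 nM) or homodimers were incubated for 1 h in PBS with 2% milk and no ligand, then detected with Alexa488 antibodies. Fluorescence from o1-orientation probes (~5 replicates averaged) was converted to z-scores against 500 random hg19 background probes. Variable regions are seed direct-repeat (DR0–DR5) sites, all their single-nucleotide variants and half-site ablations.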

ACTATTAGTTGACTTAGGGCAACCCATACGACGC was tested. Which PBM binding z-score did it give?
Its PBM binding z-score is 0.512.

Which PBM binding z-score does the source give for AGAATGAGGTTCCCAAAGATCAGGGAAACGCTTG here?
The PBM binding z-score was -0.0526.

How did the PBM binding z-score turn out when CGTCAAGGTTCAACTAAGGTAACGTAAAGCACGC was run?
Its PBM binding z-score is 3.94.

How did the PBM binding z-score turn out when CCTTACGGGCCACTCCAGGTTATAGCATCGGAGT was run?
The PBM binding z-score was -0.25.

AGTCTAAGTTCACTAGGTAACGTAAGATTCAGCT was tested. Which PBM binding z-score did it give?
Its PBM binding z-score is 3.59.

With CGAACTAGGTCAGAACAGGACAGTGGAGGATGAT as the sequence, how does the PBM binding z-score read?
The PBM binding z-score was 0.581.

How did the PBM binding z-score turn out when TCTTGTACATCAGCAGGTTAAGAAAGCTGGCCAA was run?
The PBM binding z-score was 0.622.

With AATACAGAGTCACTAGGCCAGAGTAGGTACGAAT as the sequence, how does the PBM binding z-score read?
Its PBM binding z-score is -0.0941.

With CATACAGGGTCACCTAGGCCAGAGTAGGGACGGC as the sequence, how does the PBM binding z-score read?
The PBM binding z-score was 5.14.

For CAAACTAGGTGACGAAAGGTCAAAGTCGAATGAC, which PBM binding z-score is on record?
The PBM binding z-score was 5.16.

With TCATATAGGTAAAAGGTGACAGTCGGTGTGGTAA as the sequence, how does the PBM binding z-score read?
The PBM binding z-score was 1.35.

With TCTTGTAGATCTAGCAGGTTAAGAAAGCCTGAGT as the sequence, how does the PBM binding z-score read?
Its PBM binding z-score is 0.391.

For AGTCACAGTTCATCTAGGTAACGTAAGATATGCT, which PBM binding z-score is on record?
Its PBM binding z-score is 3.05.

GCTTGTAGATCAAGGTTGAGAAAGACTAAGCTAA was tested. Which PBM binding z-score did it give?
Its PBM binding z-score is -0.388.

Which PBM binding z-score does the source give for CCTACTAGGTCATGGTCAGCTAATCTACAGTATG here?
The PBM binding z-score was 1.8.

Which PBM binding z-score does the source give for ATCTAAAGGTCGTGAGGTGAGTATACAGAAAGGC here?
The PBM binding z-score was 3.73.

With GGAACGAGGGCAAAGTTGATAGAATCTGTCGACG as the sequence, how does the PBM binding z-score read?
The PBM binding z-score was 1.34.

With CAAACTAGGTCAAGAAAGGTCAAAGTCGAATGAC as the sequence, how does the PBM binding z-score read?
The PBM binding z-score was 6.44.

Which PBM binding z-score does the source give for TCTCGGAGGACACGAAAGGTCGGAGCTCGACATC here?
Its PBM binding z-score is 1.08.

GTAACGAGGGCAAGTTGATAGCAGAGTTTGATGG was tested. Which PBM binding z-score did it give?
Its PBM binding z-score is 1.09.

CCTACTGGTCCAAAGGTCATTGATTCCAATGCTC was tested. Which PBM binding z-score did it give?
The PBM binding z-score was 4.83.

For GCGACTGGGGCATCAGCAGGTTAACATAACTTAA, which PBM binding z-score is on record?
The PBM binding z-score was 0.126.

With CGAACTAGGTCAATGACAGTGAATCTCCGCACGC as the sequence, how does the PBM binding z-score read?
Its PBM binding z-score is 1.15.

How did the PBM binding z-score turn out when CGTCCAAGGTCAGCAGGTCAGTGTAAGCGACGTG was run?
Its PBM binding z-score is 4.14.

How did the PBM binding z-score turn out when ACAGCCAGGTGAGTGAAGGTAACTCAGCTGGACG was run?
The PBM binding z-score was -0.635.

For TCTGCTGGGTCAGTTGGTCAGCTAACGAGCTGCC, which PBM binding z-score is on record?
Its PBM binding z-score is 0.238.

Which PBM binding z-score does the source give for CCGACTGGGACAAAGGTTACCATACTCAGTACGA here?
The PBM binding z-score was 1.14.

How did the PBM binding z-score turn out when CGTCCAAGGTCAATGTCAGTGAAAGAGACTCGAA was run?
Its PBM binding z-score is 3.45.

With CGTCCAAGGTCAAGGTAAGTGAAAGAGACTCGAA as the sequence, how does the PBM binding z-score read?
The PBM binding z-score was 3.76.

How did the PBM binding z-score turn out when ATACCAAGGTGATCGTGAGGTCGTAGATACTAAC was run?
Its PBM binding z-score is 2.42.

With CAAACTAGGCCAAAGGTCAAAGTCGAGCCAACCA as the sequence, how does the PBM binding z-score read?
The PBM binding z-score was 4.89.

With TCTCGGAGGACACGAAGGTAAGAGCTTTCCAGAG as the sequence, how does the PBM binding z-score read?
The PBM binding z-score was -0.386.

How did the PBM binding z-score turn out when CCTACTAGGCCACGAAAGGTCATTGATTCAGTGA was run?
The PBM binding z-score was 4.42.

ATATGTAGGTTATCGGGTCATTCCGTTTGCGCAT was tested. Which PBM binding z-score did it give?
Its PBM binding z-score is 3.86.

For CCAGACAGGTGAGAAGGTAACCCAGCCTCGATTA, which PBM binding z-score is on record?
The PBM binding z-score was -0.04.

ATATGTAGGTTACATCTGGGTCATTCAGGCTATG was tested. Which PBM binding z-score did it give?
The PBM binding z-score was 3.04.

How did the PBM binding z-score turn out when AGAATGAGGGCAATGAGTTGATAGCACGGGTGGC was run?
Its PBM binding z-score is 4.98.

How did the PBM binding z-score turn out when CCTAGCAGGCCAATCTGGGTCACTCAAGGCTTGA was run?
Its PBM binding z-score is 0.724.

Which PBM binding z-score does the source give for CAAACTAGGTCACGACAGGTCAAAGTCGAATGAC here?
The PBM binding z-score was 6.07.

How did the PBM binding z-score turn out when CCAAGCAGGCCAGGGTCACTCAAGCATTTCGCTT was run?
Its PBM binding z-score is 2.55.
